From PubChem BioAssay AID624260 (Broad Institute, 2012)
About 30 (0.07%) of roughly 44,000 compounds were called active. About 1% were inconclusive and are not listed. Cut-off read from the data, not from the text of the source: active = inhibition above about 54% (passing the limit was not always enough); inconclusive = no clear call, values can overlap the other calls. Shown is part of a subset that was picked to be rich in actives.

Biological target: Histone-lysine N-methyltransferase NSD2 (Homo sapiens) (UniProt O96028)
Sequence (O96028 whole entry, looked up): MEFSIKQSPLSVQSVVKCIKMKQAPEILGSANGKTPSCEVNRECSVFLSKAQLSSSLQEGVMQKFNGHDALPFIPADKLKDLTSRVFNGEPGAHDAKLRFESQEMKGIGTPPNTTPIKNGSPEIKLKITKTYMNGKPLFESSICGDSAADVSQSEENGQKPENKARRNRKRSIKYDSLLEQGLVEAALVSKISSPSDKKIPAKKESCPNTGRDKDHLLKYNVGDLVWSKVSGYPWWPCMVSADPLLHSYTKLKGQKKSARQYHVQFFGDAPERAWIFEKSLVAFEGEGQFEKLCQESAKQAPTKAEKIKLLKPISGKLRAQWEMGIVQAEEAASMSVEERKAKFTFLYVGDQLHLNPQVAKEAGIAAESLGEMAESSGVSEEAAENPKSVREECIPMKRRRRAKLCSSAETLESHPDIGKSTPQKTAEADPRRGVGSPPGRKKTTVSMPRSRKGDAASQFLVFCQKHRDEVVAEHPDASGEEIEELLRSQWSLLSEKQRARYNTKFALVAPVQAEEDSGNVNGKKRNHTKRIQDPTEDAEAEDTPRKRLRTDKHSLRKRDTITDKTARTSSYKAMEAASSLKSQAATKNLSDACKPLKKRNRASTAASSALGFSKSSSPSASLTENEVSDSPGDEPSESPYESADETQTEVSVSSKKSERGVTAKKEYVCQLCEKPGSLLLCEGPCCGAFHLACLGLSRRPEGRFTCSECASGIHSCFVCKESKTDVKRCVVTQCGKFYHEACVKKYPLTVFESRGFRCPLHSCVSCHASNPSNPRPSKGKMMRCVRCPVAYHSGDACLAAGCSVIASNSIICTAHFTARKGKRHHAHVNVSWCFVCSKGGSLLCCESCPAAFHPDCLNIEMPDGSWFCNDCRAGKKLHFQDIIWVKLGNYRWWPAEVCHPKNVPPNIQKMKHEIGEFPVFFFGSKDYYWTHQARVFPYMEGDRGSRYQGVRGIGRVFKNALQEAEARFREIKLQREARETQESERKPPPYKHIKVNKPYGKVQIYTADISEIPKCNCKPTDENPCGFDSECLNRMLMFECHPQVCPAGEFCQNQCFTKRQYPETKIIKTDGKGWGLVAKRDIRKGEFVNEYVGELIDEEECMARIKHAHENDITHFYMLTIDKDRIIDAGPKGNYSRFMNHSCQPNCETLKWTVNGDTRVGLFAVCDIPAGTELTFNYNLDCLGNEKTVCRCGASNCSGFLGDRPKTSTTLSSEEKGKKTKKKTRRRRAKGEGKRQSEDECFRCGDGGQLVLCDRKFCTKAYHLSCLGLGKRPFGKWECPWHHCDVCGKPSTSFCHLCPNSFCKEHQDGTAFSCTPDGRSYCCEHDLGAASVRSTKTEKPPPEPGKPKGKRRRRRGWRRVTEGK
Experiment: NSD2 histone methyltransferase activity blockers – biochemical, plate reader, single point, primary screen (AID 624260);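 note: inhibitors reduce the monomethyl H3K36 fluorescence signal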
Details: NSD2-SET H3K36me1 DELFIA fluorescence, at 12.5 µM, active compounds read high

inhibition, inactive:
CCC(=O)N(C)C[C@H]1Oc2cc(/C=C/c3ccccc3)ccc2S(=O)(=O)N([C@H](C)CO)C[C@@H]1C 2.05%
C[C@@H]1CN([C@H](C)CO)C(=O)c2cc(-c3ccc(F)cc3)cnc2O[C@@H]1CN(C)C(=O)C1CCC1 8.32%
O=C(C[C@H]1CC[C@@H](NC(=O)Nc2ccc(F)cc2)[C@H](CO)O1)NCc1cccc(F)c1 9.13%
COc1ccc(S(=O)(=O)N[C@@H]2C=C[C@@H](CC(=O)N3CCc4ccccc4C3)O[C@@H]2CO)cc1 3.25%
C[C@@H]1CN([C@@H](C)CO)S(=O)(=O)c2ccc(Br)cc2O[C@@H]1CN(C)C(=O)CN(C)C 16.9%
CCC(=O)N(C)C[C@@H]1Oc2cc(-c3ccc(OC)cc3)ccc2S(=O)(=O)N([C@@H](C)CO)C[C@H]1C 1.75%
C[C@H]1CN([C@@H](C)CO)C(=O)c2cc(-c3ccncc3)cnc2O[C@@H]1CN(C)C(=O)c1cccc(F)c1 -0.363%
C[C@@H]1CN([C@@H](C)CO)C(=O)c2cc(C#CC3CCCCC3)cnc2O[C@H]1CN(C)C(=O)Cc1ccccn1 -1.35%
CCCNC(=O)N(C)C[C@H]1Oc2ncc(C#Cc3ccncc3)cc2C(=O)N([C@@H](C)CO)C[C@@H]1C 4.58%
COc1cccc(S(=O)(=O)N(C)C[C@@H]2Oc3ncc(-c4cccc(C(=O)N(C)C)c4)cc3C(=O)N([C@H](C)CO)C[C@@H]2C)c1 5.93%
C[C@@H]1CN([C@@H](C)CO)S(=O)(=O)c2ccc(Br)cc2O[C@H]1CN(C)S(=O)(=O)c1ccccc1 0.606%
C[C@@H]1CN([C@H](C)CO)S(=O)(=O)c2ccc(/C=C/c3ccccc3)cc2O[C@@H]1CN(C)C(=O)Nc1ccc(F)cc1 -10.2%
CCCNC(=O)N(C)C[C@H]1Oc2ncc(-c3cccc(C#N)c3)cc2C(=O)N([C@@H](C)CO)C[C@H]1C -7.82%
C[C@@H]1CCCCO[C@H](CN(C)Cc2ccc(Cl)c(Cl)c2)[C@@H](C)CN([C@@H](C)CO)C(=O)c2cc(NC(=O)Nc3ccccc3)ccc2O1 -6.5%
COc1cccc(S(=O)(=O)N[C@H]2CC[C@H](CC(=O)NC3CCC3)O[C@H]2CO)c1 8.91%
C[C@H](CO)N1C[C@H](C)[C@@H](CN(C)S(=O)(=O)c2cccc(F)c2)Oc2ncc(-c3cccc(F)c3)cc2C1=O -2.04%
O=C(C[C@H]1C[C@@H]2c3cc(NC(=O)c4cccnc4)ccc3O[C@@H]2[C@@H](CO)O1)NCc1ccccc1F -0.738%
C[C@@H]1CCCCO[C@@H](CN(C)C(=O)Cc2ccccc2)[C@H](C)CN([C@@H](C)CO)C(=O)c2cc(NC(=O)Nc3ccc4c(c3)OCO4)ccc2O1 -3.09%
COCC(=O)N(C)C[C@H]1Oc2ncc(-c3ccc(C)cc3)cc2C(=O)N([C@@H](C)CO)C[C@@H]1C 25.2%
Cc1ccc(S(=O)(=O)N(C)C[C@@H]2Oc3ccc(NC(=O)C4CCCCC4)cc3CC(=O)N([C@@H](C)CO)C[C@H]2C)cc1 -6.23%
Cc1ccc(-c2ccc3c(c2)O[C@H](CN(C)C(=O)Nc2ccccc2)[C@@H](C)CN([C@@H](C)CO)S3(=O)=O)cc1 -6.18%
C[C@@H]1CCCCO[C@H](CN(C)S(=O)(=O)c2ccc(Cl)cc2)[C@H](C)CN([C@H](C)CO)C(=O)c2cc(NC(=O)NC3CCCCC3)ccc2O1 5.74%
CCCC#Cc1cnc2c(c1)C(=O)N([C@H](C)CO)C[C@H](C)[C@@H](CN(C)S(=O)(=O)c1ccccc1)O2 8.48%
C[C@H](CO)N1C[C@H](C)[C@H](CN(C)Cc2cccnc2)Oc2ncc(C3=CCCC3)cc2C1=O 1.28%
CC(C)NC(=O)N(C)C[C@H]1Oc2cc(C#Cc3ccccn3)ccc2S(=O)(=O)N([C@H](C)CO)C[C@@H]1C 4.46%
C[C@H](CO)N1C[C@H](C)[C@H](CN(C)C(=O)Nc2ccc3c(c2)OCO3)Oc2cc(C#Cc3ccncc3)ccc2S1(=O)=O 2.61%
O=C(C[C@H]1CC[C@H](NC(=O)Nc2ccc(C(F)(F)F)cc2)[C@H](CO)O1)NCCN1CCCC1 -1.99%
C[C@H]1CN([C@@H](C)CO)S(=O)(=O)c2ccc(Br)cc2O[C@H]1CN(C)C(=O)c1cnccn1 -5.84%
CCC(=O)N(C)C[C@@H]1Oc2cc(-c3ccccc3OC)ccc2S(=O)(=O)N([C@H](C)CO)C[C@H]1C -2.36%
C[C@@H]1CN([C@@H](C)CO)S(=O)(=O)c2ccc(C#Cc3ccccc3F)cc2O[C@H]1CN(C)C(=O)c1ccc2c(c1)OCO2 -0.635%
COc1ccc(-c2cnc3c(c2)C(=O)N([C@@H](C)CO)C[C@@H](C)[C@H](CN(C)C)O3)cc1 9.08%
COc1ccc(NC(=O)N(C)C[C@H]2OCc3ccccc3-c3ccccc3C(=O)N([C@H](C)CO)C[C@@H]2C)cc1 -1.37%
Cc1cc(C)c(/C=C2\C(=O)Nc3ccccc32)[nH]1 -2.13%
COC(=O)C[C@H]1C=C[C@H](NC(=O)Nc2ccc(C(F)(F)F)cc2)[C@@H](CO)O1 -4.85%
C[C@H]1CN([C@@H](C)CO)C(=O)Cc2cc(NC(=O)Nc3cccc4ccccc34)ccc2O[C@@H]1CN(C)C 1.05%
C[C@H](CO)N1C[C@H](C)[C@H](CN(C)Cc2ccccc2)OCCCC[C@H](C)Oc2ccc(NC(=O)c3ccccc3)cc2C1=O 8.82%
C[C@@H]1CN([C@H](C)CO)C(=O)c2cc(NS(=O)(=O)c3cn(C)cn3)ccc2O[C@@H](C)CCCCO[C@@H]1CN(C)C(=O)CCC(F)(F)F -0.203%
Cc1noc(C)c1NC(=O)N(C)C[C@@H]1Oc2ccc(NC(=O)Nc3cccc4ccccc34)cc2CC(=O)N([C@@H](C)CO)C[C@H]1C -4.68%
